Consider four compounds from ChEMBL document CHEMBL1961873, “Compounds: GSK PKIS; Assays: Nanosyn kinase panel” (2012).

SMILES strings stand for the structures.

Test [1] has as its target T1, Serine/threonine-protein kinase Nek9 (Homo sapiens) (UniProt Q8TD19).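 Also: each value is a mean percent inhibition of NEK9.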
T1 sequence (whole entry): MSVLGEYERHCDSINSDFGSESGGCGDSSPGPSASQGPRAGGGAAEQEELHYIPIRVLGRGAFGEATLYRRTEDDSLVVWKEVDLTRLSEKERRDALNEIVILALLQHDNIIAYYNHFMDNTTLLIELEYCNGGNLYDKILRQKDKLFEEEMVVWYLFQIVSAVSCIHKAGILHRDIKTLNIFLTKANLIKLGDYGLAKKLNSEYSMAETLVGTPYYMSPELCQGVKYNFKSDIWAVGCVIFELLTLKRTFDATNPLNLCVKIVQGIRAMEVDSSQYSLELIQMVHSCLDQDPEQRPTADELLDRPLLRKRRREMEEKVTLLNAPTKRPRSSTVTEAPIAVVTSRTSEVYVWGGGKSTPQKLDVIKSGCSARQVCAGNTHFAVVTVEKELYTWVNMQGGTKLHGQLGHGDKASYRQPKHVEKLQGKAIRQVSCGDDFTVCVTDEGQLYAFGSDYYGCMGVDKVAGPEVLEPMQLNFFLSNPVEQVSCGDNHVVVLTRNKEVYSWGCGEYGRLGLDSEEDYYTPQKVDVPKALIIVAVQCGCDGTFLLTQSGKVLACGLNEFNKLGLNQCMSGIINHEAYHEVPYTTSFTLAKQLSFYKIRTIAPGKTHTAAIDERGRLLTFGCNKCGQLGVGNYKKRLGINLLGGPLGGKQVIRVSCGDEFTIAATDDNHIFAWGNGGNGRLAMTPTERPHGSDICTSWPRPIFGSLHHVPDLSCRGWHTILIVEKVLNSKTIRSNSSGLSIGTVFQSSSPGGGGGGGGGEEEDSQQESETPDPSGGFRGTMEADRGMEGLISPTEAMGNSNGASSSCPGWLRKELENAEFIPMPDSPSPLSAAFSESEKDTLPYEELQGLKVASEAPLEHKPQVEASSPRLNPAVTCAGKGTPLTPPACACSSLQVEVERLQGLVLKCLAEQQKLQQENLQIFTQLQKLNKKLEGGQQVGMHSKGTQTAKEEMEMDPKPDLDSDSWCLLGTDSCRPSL
The following applies: at 1 µM.

Test [2] concerns the target Serine/threonine-protein kinase PLK1 (Homo sapiens) (UniProt P53350). The conditions noted are these: at 0.1 µM.
Test [3] shares this target. The conditions noted are these: at 1 µM.
Test [4] concerns the target T2, Dual specificity protein kinase TTK (Homo sapiens) (UniProt P33981).
T2 sequence (whole entry): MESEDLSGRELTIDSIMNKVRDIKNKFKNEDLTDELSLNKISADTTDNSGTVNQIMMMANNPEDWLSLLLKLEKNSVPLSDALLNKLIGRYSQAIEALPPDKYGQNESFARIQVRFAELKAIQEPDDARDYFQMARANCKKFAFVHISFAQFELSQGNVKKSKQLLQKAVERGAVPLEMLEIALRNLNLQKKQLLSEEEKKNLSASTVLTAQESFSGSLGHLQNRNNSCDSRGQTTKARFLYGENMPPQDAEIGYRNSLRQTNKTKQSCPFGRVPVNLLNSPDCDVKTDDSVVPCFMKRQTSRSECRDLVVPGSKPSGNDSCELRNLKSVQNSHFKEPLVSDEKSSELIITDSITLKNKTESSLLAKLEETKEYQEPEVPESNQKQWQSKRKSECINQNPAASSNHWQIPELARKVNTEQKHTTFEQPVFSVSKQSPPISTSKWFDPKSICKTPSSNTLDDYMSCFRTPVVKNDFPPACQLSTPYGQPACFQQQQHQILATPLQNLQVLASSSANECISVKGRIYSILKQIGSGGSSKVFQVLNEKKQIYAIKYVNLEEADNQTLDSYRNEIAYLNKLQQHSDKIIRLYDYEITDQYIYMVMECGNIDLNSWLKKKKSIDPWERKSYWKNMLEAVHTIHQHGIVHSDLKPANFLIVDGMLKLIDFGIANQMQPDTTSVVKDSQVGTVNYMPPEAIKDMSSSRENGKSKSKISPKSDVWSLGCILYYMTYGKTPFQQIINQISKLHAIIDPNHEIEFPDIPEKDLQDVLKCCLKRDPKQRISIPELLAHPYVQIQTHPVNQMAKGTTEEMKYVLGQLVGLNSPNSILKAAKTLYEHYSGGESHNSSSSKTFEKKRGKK
The following applies: at 0.1 µM.

For test [5], the system named is T3, Receptor-type tyrosine-protein kinase FLT3 (Homo sapiens), P36888 [D835Y].
T3 sequence (whole entry): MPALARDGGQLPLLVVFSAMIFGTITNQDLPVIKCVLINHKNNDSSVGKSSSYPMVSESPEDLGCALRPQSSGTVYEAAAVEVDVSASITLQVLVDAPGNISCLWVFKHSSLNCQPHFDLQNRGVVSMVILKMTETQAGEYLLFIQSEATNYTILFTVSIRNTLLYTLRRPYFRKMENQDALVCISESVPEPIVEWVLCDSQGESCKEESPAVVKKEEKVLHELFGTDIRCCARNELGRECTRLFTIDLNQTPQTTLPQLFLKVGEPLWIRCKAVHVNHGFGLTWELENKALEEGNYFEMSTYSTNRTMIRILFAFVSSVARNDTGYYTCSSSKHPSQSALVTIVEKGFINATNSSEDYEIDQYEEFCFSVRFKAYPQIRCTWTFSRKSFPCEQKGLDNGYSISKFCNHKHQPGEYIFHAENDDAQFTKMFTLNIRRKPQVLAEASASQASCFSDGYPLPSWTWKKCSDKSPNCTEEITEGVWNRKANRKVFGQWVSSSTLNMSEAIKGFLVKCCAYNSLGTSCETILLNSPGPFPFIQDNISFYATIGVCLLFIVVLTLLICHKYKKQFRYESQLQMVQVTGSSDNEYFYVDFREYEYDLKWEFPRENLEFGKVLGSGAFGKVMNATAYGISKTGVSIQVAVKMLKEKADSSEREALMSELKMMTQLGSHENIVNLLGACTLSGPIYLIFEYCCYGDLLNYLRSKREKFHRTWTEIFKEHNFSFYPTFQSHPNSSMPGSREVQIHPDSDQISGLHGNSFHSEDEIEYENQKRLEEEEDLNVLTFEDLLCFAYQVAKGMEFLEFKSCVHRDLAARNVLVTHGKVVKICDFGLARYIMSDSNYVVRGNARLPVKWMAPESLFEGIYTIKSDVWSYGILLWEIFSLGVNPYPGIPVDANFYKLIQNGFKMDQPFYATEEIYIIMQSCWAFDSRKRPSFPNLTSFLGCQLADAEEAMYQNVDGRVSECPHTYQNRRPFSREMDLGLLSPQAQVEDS
The conditions noted are these: at 1 µM.

Test [6] concerns the target Vascular endothelial growth factor receptor 3 (Homo sapiens) (UniProt P35916). The following applies: at 0.1 µM.
For test [7] the target is unchanged. The conditions noted are these: at 1 µM.
Test [8] concerns the target Macrophage colony-stimulating factor 1 receptor (Homo sapiens) (UniProt P07333). The conditions noted are these: at 0.1 µM.
For test [9] the target is unchanged. The conditions noted are these: at 1 µM.
The target in test [10] is Tyrosine-protein kinase Fyn (Homo sapiens) (UniProt P06241). The conditions noted are these: at 0.1 µM.
Test [11] shares this target. The conditions noted are these: at 1 µM.
Test [12] deals with Tyrosine-protein kinase HCK (Homo sapiens) (UniProt P08631). The following applies: at 0.1 µM.
Test [13] shares this target. The following applies: at 1 µM.
Test [14] addresses Insulin-like growth factor 1 receptor (Homo sapiens) (UniProt P08069). The conditions noted are these: at 0.1 µM.
Test [15] shares this target. The following applies: at 1 µM.
Test [16] addresses Insulin receptor (Homo sapiens) (UniProt P06213). The following applies: at 0.1 µM.
For test [17] the target is unchanged. The following applies: at 1 µM.
Test [18] addresses Insulin receptor-related protein (Homo sapiens) (UniProt P14616). The conditions noted are these: at 0.1 µM.
The target is the same in test [19]. The conditions noted are these: at 1 µM.
Test [20] deals with T4, Tyrosine-protein kinase ITK/TSK (Homo sapiens) (UniProt Q08881).
T4 sequence (whole entry): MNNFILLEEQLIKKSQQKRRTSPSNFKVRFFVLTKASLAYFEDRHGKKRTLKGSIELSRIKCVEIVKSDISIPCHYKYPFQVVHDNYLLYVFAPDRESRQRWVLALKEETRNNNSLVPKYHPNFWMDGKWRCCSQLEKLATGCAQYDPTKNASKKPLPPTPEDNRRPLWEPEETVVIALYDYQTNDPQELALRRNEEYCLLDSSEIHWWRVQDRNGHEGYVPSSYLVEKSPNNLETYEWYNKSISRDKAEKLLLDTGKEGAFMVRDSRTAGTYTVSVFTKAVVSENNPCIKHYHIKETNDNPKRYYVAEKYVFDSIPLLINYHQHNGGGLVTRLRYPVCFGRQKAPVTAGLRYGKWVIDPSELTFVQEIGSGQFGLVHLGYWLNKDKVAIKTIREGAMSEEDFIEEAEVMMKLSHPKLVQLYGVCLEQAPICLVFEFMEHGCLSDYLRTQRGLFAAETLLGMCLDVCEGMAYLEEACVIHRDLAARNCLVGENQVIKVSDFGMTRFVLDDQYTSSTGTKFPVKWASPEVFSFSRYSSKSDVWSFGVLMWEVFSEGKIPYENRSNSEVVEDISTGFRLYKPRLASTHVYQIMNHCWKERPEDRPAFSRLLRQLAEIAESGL
The following applies: at 0.1 µM.

Sequence of Serine/threonine-protein kinase PLK1 (Homo sapiens) (P53350 whole entry): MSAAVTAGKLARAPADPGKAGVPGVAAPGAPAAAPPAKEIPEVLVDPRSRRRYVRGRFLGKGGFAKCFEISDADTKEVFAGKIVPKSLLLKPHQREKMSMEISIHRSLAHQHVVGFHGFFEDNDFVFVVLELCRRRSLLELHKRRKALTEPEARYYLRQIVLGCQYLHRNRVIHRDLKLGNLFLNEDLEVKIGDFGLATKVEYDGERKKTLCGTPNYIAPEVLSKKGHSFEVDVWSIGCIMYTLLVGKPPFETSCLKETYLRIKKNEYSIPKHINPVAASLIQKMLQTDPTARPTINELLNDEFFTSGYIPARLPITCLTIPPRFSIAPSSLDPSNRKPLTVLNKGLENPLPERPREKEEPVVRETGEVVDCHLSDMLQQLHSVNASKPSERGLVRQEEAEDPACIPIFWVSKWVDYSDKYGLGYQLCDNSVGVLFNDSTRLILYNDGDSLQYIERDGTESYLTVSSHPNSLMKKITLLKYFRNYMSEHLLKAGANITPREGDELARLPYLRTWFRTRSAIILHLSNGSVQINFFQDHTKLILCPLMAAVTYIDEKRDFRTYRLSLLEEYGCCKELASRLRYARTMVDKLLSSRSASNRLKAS
Sequence of Insulin-like growth factor 1 receptor (Homo sapiens) (P08069 31-736 limits assumed): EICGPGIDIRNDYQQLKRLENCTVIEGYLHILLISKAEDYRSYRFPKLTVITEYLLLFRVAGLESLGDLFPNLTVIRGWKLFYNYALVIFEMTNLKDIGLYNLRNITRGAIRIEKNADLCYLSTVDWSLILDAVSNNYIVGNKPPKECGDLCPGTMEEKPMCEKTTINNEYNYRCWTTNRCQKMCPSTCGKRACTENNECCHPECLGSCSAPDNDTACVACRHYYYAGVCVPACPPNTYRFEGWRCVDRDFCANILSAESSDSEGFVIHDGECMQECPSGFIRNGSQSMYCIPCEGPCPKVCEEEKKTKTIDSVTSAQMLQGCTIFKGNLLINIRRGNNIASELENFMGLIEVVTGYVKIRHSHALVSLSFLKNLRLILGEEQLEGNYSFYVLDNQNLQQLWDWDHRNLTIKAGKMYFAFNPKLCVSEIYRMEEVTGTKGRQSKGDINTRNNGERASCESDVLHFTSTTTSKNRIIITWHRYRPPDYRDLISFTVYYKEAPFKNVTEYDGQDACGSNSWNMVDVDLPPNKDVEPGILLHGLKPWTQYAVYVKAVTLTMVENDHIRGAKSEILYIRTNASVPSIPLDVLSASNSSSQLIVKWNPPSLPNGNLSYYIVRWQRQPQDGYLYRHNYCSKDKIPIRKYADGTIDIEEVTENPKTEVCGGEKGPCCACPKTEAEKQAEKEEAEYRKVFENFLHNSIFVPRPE
Sequence of Insulin-like growth factor 1 receptor (Homo sapiens) (P08069 741-1367 limits assumed): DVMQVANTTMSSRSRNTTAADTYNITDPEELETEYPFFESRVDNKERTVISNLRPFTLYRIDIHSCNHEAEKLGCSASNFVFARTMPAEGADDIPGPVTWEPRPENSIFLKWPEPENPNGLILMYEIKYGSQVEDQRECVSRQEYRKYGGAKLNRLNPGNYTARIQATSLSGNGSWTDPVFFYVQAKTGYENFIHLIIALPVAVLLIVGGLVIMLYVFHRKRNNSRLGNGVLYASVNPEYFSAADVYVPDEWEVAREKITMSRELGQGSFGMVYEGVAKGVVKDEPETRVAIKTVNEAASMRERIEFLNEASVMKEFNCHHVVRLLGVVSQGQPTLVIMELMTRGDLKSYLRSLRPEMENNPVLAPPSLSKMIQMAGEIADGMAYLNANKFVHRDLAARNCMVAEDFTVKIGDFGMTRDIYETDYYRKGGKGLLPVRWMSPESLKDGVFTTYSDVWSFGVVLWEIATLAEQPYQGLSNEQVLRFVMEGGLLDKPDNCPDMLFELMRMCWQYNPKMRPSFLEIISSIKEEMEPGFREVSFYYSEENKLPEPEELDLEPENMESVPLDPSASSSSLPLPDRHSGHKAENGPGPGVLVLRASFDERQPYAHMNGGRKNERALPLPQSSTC
Sequence of Insulin receptor-related protein (Homo sapiens) (P14616 27-742 limits assumed): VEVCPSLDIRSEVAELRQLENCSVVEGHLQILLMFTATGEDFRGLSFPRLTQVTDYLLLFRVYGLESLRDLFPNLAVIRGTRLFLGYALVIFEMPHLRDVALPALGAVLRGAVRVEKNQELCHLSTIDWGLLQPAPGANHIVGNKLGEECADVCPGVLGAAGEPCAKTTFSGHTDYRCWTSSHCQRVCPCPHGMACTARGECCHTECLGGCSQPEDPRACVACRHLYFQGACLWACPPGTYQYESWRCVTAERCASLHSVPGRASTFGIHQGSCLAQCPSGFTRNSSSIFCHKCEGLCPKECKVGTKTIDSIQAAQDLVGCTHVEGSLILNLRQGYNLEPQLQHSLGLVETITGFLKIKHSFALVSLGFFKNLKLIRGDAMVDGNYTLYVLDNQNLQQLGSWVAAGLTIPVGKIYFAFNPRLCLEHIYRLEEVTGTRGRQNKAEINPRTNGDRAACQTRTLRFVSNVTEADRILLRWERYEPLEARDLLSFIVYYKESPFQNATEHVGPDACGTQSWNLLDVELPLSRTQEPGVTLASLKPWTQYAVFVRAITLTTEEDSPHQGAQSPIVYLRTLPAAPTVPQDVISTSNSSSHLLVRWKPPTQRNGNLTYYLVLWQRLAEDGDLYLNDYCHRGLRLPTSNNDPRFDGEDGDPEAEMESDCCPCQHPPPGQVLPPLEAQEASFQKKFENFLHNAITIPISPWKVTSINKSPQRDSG
Sequence of Insulin receptor-related protein (Homo sapiens) (P14616 747-1297 limits assumed): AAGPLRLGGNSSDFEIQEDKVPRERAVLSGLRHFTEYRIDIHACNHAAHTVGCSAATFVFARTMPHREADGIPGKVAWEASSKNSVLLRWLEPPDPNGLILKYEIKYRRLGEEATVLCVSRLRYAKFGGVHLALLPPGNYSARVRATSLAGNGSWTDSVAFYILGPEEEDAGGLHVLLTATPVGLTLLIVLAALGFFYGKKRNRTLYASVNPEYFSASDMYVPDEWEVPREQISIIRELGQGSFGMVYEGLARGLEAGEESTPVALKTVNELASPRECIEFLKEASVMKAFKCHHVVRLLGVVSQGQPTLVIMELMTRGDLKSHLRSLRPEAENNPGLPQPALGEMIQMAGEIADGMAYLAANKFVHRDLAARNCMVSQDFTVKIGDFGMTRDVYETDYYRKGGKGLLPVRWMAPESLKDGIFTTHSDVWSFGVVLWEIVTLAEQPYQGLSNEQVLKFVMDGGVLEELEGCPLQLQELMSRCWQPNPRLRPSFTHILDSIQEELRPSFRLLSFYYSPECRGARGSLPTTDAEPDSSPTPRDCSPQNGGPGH
Sequence of Insulin receptor (Homo sapiens) (P06213 28-758 limits assumed): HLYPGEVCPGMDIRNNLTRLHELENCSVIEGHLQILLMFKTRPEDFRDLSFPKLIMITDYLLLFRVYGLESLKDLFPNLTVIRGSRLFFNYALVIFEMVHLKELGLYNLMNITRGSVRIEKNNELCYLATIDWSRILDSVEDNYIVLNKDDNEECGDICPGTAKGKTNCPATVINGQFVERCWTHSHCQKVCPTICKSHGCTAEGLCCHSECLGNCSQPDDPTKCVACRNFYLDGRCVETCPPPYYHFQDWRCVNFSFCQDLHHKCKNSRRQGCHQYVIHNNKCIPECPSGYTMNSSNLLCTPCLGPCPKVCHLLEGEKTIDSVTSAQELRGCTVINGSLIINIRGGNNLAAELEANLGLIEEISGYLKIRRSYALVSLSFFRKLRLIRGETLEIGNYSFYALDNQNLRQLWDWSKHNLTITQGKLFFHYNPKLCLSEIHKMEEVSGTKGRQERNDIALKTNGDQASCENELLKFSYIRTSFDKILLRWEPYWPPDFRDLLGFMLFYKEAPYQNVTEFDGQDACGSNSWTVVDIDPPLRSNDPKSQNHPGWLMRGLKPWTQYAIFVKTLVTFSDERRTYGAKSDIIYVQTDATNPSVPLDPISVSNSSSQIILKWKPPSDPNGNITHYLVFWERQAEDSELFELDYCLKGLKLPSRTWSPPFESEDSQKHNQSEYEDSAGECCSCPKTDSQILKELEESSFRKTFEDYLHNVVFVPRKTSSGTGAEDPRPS
Sequence of Insulin receptor (Homo sapiens) (P06213 763-1382 limits assumed): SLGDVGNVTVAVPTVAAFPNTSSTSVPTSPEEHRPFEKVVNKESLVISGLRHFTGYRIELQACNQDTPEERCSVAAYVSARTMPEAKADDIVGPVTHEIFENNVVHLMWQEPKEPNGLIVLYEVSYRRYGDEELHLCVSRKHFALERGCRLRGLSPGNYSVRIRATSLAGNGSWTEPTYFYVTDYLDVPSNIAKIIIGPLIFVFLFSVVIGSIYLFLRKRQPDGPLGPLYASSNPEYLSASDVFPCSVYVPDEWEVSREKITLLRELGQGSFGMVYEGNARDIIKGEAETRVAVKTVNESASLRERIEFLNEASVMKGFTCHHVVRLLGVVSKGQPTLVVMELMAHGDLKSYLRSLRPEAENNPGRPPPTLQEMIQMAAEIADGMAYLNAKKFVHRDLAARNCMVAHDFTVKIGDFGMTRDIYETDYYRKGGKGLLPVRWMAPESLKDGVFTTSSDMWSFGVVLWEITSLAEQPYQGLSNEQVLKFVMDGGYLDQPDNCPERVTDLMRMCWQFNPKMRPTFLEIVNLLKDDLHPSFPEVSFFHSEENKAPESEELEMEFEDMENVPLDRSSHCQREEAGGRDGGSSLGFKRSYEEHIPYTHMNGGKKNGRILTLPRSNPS

Broadly, the inhibition is the drop in the measured response relative to a control, in per cent. `Nc1nonc1-c1nc2cnccc2n1C1CCCCC1`: the inhibition in test [1] was -2.86%; in [2], -2.48%; in test [3], -0.5%; in test [4], -1.57%; in test [5] it was 19.7%; in test [6], 4.11%. The inhibition was 16.7% in [7]; 27.4% in test [8]; 76.3% in test [9]; 2.06% in [10]; 4.39% in test [11]; -1% in test [12]. Also, the inhibition in test [13] is 0.66%; in test [14] it was -3.43%; in [15] it was -0.98%; in [16] it was -0.54%; in test [17], -0.22%; in test [18], -2.35%. For the same compound, the figures for the inhibition in test [19] and in test [20] were -3.62% and -0.34%, respectively.

As to `COc1cc2c(cc1Nc1nc(Nc3ccsc3C(N)=O)c3cc[nH]c3n1)N(C(=O)CN(C)C)CCC2`, the inhibition in test [1] was -3.87%; in test [2], 86.3%; in test [3], 97.1%; in test [4], 9.22%; in test [5], 5.44%; in test [8] it was 55%. The inhibition is 82.8% in [9]; 2.02% in test [10]; 6.09% in [11]; 14% in test [12]; 16.6% in test [13]; 99.3% in test [14]. Besides, the inhibition in [15] is 101%; in test [16], 102%; in test [17] it was 99.9%; in test [18], 95.7%; in test [19], 97.3%; in [20], -1.24%.

For the compound `NC(=O)c1sc(-n2cnc3cc(C(F)(F)F)ccc32)cc1OCc1ccccc1Br`, the inhibition in test [1] turned out to be 10.3%; in test [2], 21%; in [3] it was 69.5%; in test [4], 2.94%; in test [5], 4.97%; in [6], 2.24%. Besides, the inhibition in test [7] is 4.4%; in [8], -0.7%; in test [9], 3.85%; in test [10], 2.13%; in test [11] it was 7.58%; in test [12], 2.82%. The inhibition is 0.29% in [13]; -2.64% in test [14]; 0.95% in test [15]; 0.33% in test [16]; 1.77% in test [17]; 1.13% in test [18]. Besides, the inhibition in test [19] was -0.33%; in [20] it was -0.64%.

Consider `COc1cccc(COc2cc(-n3cnc4ccccc43)sc2C(N)=O)c1`, for which the inhibition was 8.39% in [1]; 66.5% in test [2]; 92.2% in test [3]; 3.72% in test [4]; -4.13% in [5]; -2.19% in [6]. Also, the inhibition in test [7] was 4.75%; in [8] it was -8.31%; in test [9] it was -1.4%; in [10], 0%; in [11], 2.15%; in test [12] it was -1.32%. The inhibition in test [13] is -0.98%; in test [14] it was -3.85%; in test [15], -1.64%; in [16], -3.2%; in test [17], 0.19%; in [18] it was -0.6%. The figures for the inhibition in test [19] and in test [20] were -1.17% and -2.19%, respectively.
